Rows were chosen to be rich in hits. Some 1.5% of all compounds tested hit in one or more screens of this group.
PINK1 expr mod: PINK1 expression modulation. Potency, µM (highest dose often 76.6 µM), for the others: top-dose activation (PINK1 increase), hits mostly activators. 410,000 tested, 0.2% active. PINK1 immunofluorescence, high-content cytometry, 24 h; active means well fitted activation curve with a large enough effect; inconclusive means small, poorly fitted or top-dose-only effect; cell line not stated here; further: potency means the concentration at half of the fitted maximal effect; % of control where 0% means no effect; nearly all actives have a fitted effect of over 65% in size
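Fluorescence from anti-PINK1 antibody, together with nuclear and cell stains, was scanned on a laser-scanning cytometer. Before staining, stable-line cells were incubated 24 hours with compounds at 5 concentrations; primary antibody 12 h at 10 degrees C.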
Akt phos inh: Akt phosphorylation inhibition; Neuro2A IGF-stimulated pAkt S473 HTRF, 20 min; active compounds read low; activity change, % for hits at 50 µM; 360,000 tested, 0.32% active; AID 651550; in the data active means activity change below about -80%; inconclusive means mostly about -51% to -80%; further: on the % scale 0 is the no-effect control and ±100 the full control effect
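Neuro2A cells in DMEM with 0.5% FBS, overnight at 37 deg C, given compound at single 50 µM final, then IGF (6 nM final) for 20 min at 37 deg C. Lysed; phospho-Akt Ser473 by HTRF after 24 h, 665/615 ratio.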
TCR activator: activates T cell receptor signaling. AID 504894. 330,000 tested, under 10 active. Potency, µM (highest dose often 9.22 µM), for the others: top-dose activation of IL-2 secretion, usual class: activators. primary human leukocytes, anti-CD3, IL-2 HTRF, 48 h; further: % of control where 0% means no effect
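Primary human leukocytes were stimulated with a-CD3 beads plus compounds for 48 hr without co-stimulation; secreted IL-2 was quantified by HTRF using a-IL-2-K (europium cryptate) and a-IL-2-d2, excited at 320nm with acceptor emission read at 665nm.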
BRCA1 expr up: activators of BRCA1 expression; MCF7-BRCA1-FFLuc reporter, luminescence, 48 h; response scale: scaled: vehicle 0%, 10 µM genistein 100%; Potency, µM (top dose mostly 46.1 µM), for the others: top-dose activation, usual class: activators; 380,000 tested, 1.1% active; further: potency means the concentration at half of the fitted maximal effect; nearly all actives have a fitted effect of over 80% in size
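Compounds are tested at multiple concentrations on MCF7 BRCA1-luciferase reporter cells seeded at 2000 per well; after 48 h, a single luminescence end-point is taken and curves fitted to the normalized data.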
* marks the source's active call; other numbers are inactive results; i = inactive; ? = inconclusive; nt = not tested or not shown; [ ] = remark or other dose. Unless noted, the call rests on the fitted dose curve; in most records, active means well fitted curve in the direction sought with a large enough effect; inconclusive means small, poorly fitted or top-dose-only effect, or another doubt; inactive means no such curve, though single readings can be large; an effect the other way counts as inactive or inconclusive.

SMILES	PINK1 expr mod	Akt phos inh	TCR activator	BRCA1 expr up
N#C/C(=N\Nc1cccc([N+](=O)[O-])c1)C(=O)c1ccc(Br)cc1	4.47µM*	i	-2.6%	-78.3%
COc1ccc(NC(=O)c2oc3ccccc3c2NC(=O)Cc2ccc(F)cc2)c(OC)c1	1.4%	nt	nt	5.9%
O=[N+]([O-])c1cccc(-c2nnc(-c3ccc4c(c3)OCO4)o2)c1	8.5%	i	1.4%[46.1 µM]	2.51µM*
CCOc1ccc(-c2nc(C#N)c(NC3CC3)o2)cc1	0.6%[38.3 µM]	i	-1.6%	10µM*
O=C1/C(=C/c2ccncc2)SC(=S)N1Nc1ccccc1	8.0%	i	4.0%	-33.1%
COc1ccc(-n2c(=O)c(-c3ccc(Cl)cc3)nc3cnc(N4CCOCC4)nc32)cc1	2.5%	nt	nt	nt
CS(=O)(=O)N1CCc2cc(C(=O)OCC(=O)c3ccccc3)ccc21	-0.2%	i	-1.4%	10µM*
CCOC(=O)/C(C#N)=C/c1ccc(OCC(=O)Nc2cc(C)ccc2C)c(OC)c1	3.1%	-82.1%*	6.3%	0.9%
CC(=O)O/N=C(\N)c1ccc(-c2csnn2)cc1	0.0%	i	3.1%	11.2µM*
Cc1ccc(NC(=O)CCN2C(=O)C3CCCCC3C2=O)c(O)c1 (centres undefined)	-2.6%	i	0.7%	-7.5%
CCCCCc1ccc(-c2ccc(C(=O)Oc3ccc(C(=O)OC)cc3)cc2)nc1	-0.2%	nt	nt	nt
COc1ccccc1Nc1nc2ccccc2n1C	1.4%	i	-4.8%[46.1 µM]	4.47µM*
COc1cc2c(NC3CCN(C)CC3)nc(N3CCCCC3)nc2cc1OCCOCCN(C)C	-0.8%	nt	nt	-21.5%
OC(c1ccccc1)c1nc(/C=C/c2ccccc2)cs1 (centres undefined)	5.2%	i	nt	10µM*
Clc1ccc(OCc2cc(-c3ccccc3)no2)cc1Cl	nt	i	6.2%	14.1µM*
O=C(/C=C/c1ccccc1)NCCC1=CCCCC1	1.1%	i	1.4%[46.1 µM]	?
O=c1cc(-c2ccco2)oc2ccc(Cl)cc12	1.1%	i	-35.6%	68.2%
Cc1cnc(-n2ncc(C(=O)NC(C)(C)CO)c2-c2cccs2)nc1-c1ccc(F)cc1	-1.1%	nt	nt	nt
Cc1ccc(C(=O)Nc2ccc(Cl)cc2C(F)(F)F)c(Cl)c1	1.1%	i	-5.0%[46.1 µM]	?
Cc1noc(C)c1CC(=O)NCC1Cc2cc(-c3cccc(OC(F)(F)F)c3)ccc2O1 (centres undefined)	-0.2%	nt	nt	nt
C=CCc1cccc(C=Nc2cccn3cc(-c4ccccc4)nc23)c1O	17.2%	i	-1.0%	11.2µM*
Oc1[nH]c2ccccc2c1N=Nc1ccccc1Cl	31.6µM*	i	-3.5%	0.5%
Cc1oc(-c2ccccc2NC(=O)c2cccnc2)nc1CNC(=O)C1CCCCCN1C (centres undefined)	0.6%	nt	nt	nt
NC(=O)c1cccnc1Nc1ccccc1F	1.2%	i	2.0%[46.1 µM]	?
C=CCn1c(SCC(=O)N2CCN(c3ccccc3)CC2)nnc1-c1ccco1	-2.6%	i	1.7%	-37.3%
SMILES	PINK1 expr mod	Akt phos inh	TCR activator	BRCA1 expr up
O=c1[nH]c(CN2CCN(CCO)CC2)nc2ccccc12	-1.2%	nt	-1.5%[46.1 µM]	-13.0%
O=C(c1ccccc1)N1CCN(c2nc3ccc([N+](=O)[O-])cc3s2)CC1	5.3%	i	-8.3%	-0.4%
c1ccc(OCCOc2ncnc3ccccc23)cc1	2.6%	i	-0.8%	10µM*
Cc1csc(SCC(=O)Nc2nc3ccccc3s2)n1	-2.0%	-114.8%*	-6.5%	2.82µM*
O=C(O)c1cccc(S(=O)(=O)Nc2ccc3oc(=O)sc3c2)c1	-0.5%	-113.8%*	-2.1%	12.0%
COc1cccc(-c2ccc(O)c(CNC(c3ccccc3)c3ccc(Cl)cc3)c2)n1 (centres undefined)	0.3%	nt	nt	nt
COc1ccc(-n2c(CNC(=O)c3c(-c4ccccc4)noc3C)nnc2SC)cc1	-0.3%	nt	nt	nt
Clc1ccc(CSc2nnc([C@@H]3CCCN3)o2)cc1Cl	2.9%	-106.2%*	-0.4%	-16.6%
CC12CCC(=O)C=C1C(O)CC1C2CCC2(C)C1CCC2(O)C(=O)CO (centres undefined)	1.9%	i	1.7%	0.0%
Cc1cccc(C(=O)OCC(=O)c2ccc3c(c2)OCCO3)c1O	5.1%	i	-4.9%	6.31µM*
N#C/C(=C/c1ccc(N2CCCCC2)cc1)c1cccc(F)c1	?	i	0.1%[46.1 µM]	7.94µM*
CCOc1cc(/C=C(/C#N)c2nc3ccccc3[nH]2)ccc1Oc1ccc([N+](=O)[O-])cn1	nt	i	nt	-49.5%
COc1ccccc1CN1CCOc2ccc(C(C)(O)CN(C)C)cc2C1 (centres undefined)	-0.9%	nt	nt	nt
Cc1ccc(C)c(NC(=O)N2CCN(c3nnc(C)c4c(C)n(-c5ccccc5)nc34)CC2)c1	2.0%	nt	nt	nt
COc1ccccc1-n1cnnc1SCC(=O)NC1CCCCC1	3.4%	i	13.1%	-14.5%
CCOC(=O)N/N=C\C=C\c1ccc2c(c1)OCO2	0.8%	i	-9.8%	4.47µM*
O=[N+]([O-])c1ccc2nc(N3CCCC3)sc2c1	-0.8%	i	0.4%	8.91µM*
O=C(/C=C/Nc1ccc(OC(F)(F)F)cc1)C(F)(F)F	-0.4%	-127.2%*	-1.3%	0.3%
Cn1nccc1C(=O)NCC1CCC2(CCN(Cc3cccc4ncccc34)CC2)O1 (centres undefined)	-0.2%	nt	nt	nt
CCN(CCn1cccn1)C(=O)CCc1nnc(CCCc2ccccc2)o1	9.7%	i	11.9%	12.6µM*
O=C(CSc1ncnc2nc[nH]c12)c1ccccc1	3.6%	i	-165.9%	73.3%
O=c1oc(Nc2cccc(Cl)c2)nc2ccccc12	2.4%	i	3.1%	7.08µM*
COc1cccc(C2Nc3ccccc3C(=O)N2O)c1O (centres undefined)	-0.9%	-117.9%*	1.4%	0.0%
CC1=Nn2c(nnc2-c2ccco2)SC1	-2.0%	-102.4%*	2.0%	0.7%
Cc1ccc(S(=O)(=O)NCC(c2ccc(N(C)C)cc2)N2CCCC2)cc1 (centres undefined)	-0.6%	nt	nt	nt
SMILES	PINK1 expr mod	Akt phos inh	TCR activator	BRCA1 expr up
N/C(=N\OC(=O)COc1ccc(Cl)cc1Br)c1ccncc1	1.3%	i	2.9%	2.51µM*
COc1cc(OC)cc(C(=O)Nc2cc(NC(=O)c3ccco3)ccc2OC)c1	5.3%	i	3.1%	-25.0%
CCC(C)NS(=O)(=O)c1ccc(OC)c(Cl)c1Cl (centres undefined)	-0.8%	-122.1%*	0.2%	0.0%
O=C(CCN1C(=O)c2cccc3cccc(c23)C1=O)N1CCOCC1	3.6%	i	6.0%	12.6µM*
COc1ccc(Nc2ncnc3ccccc23)c(OC)c1	0.8%	i	1.1%[46.1 µM]	4.6%
N#C/C(=C(/O)COc1ccccc1)c1nc2ccccc2s1	?	i	-2.1%	-30.4%
COCC(=O)Nc1cc(C(=O)N2CCN(C)C(c3ccccc3)C2)c2c(c1)nc(-c1ccncc1)n2C (centres undefined)	-0.9%	nt	nt	nt
O=C(NCCSCc1ccco1)Nc1ccc(Cl)cc1	-0.1%	i	8.9%	8.91µM*
COc1ccc(C(=O)C/C(=C\C(=O)c2ccc(C)cc2)c2ccccc2)cc1	25.1µM*	i	1.3%	-80.2%
Cc1cc(C)n(-c2nnc(NC(C)(C)C)nn2)n1	2.5%	i	-1.9%	?
COc1ccc(OCc2cc(C(=O)N3CCCCCC3)no2)c(Cl)c1	9.0%	i	-2.4%	?
COc1ccc(NC(=O)c2cc3cc(OC)ccc3oc2=O)cc1	25.1µM*	i	5.2%	5.6%

Bioassay records deposited in PubChem by National Center for Advancing Translational Sciences (NCATS).
